# Experimental data reported in the antibiotic and cytotoxicity screens of Wong et al. (2023).
# In all, about 39,000 compounds went through this assay and about 3,300 (8.5%) were called active. Shown is part of a subset that was picked to be rich in actives.
# Test system: HepG2
# Assay: cytotoxicity call (relative viability < 0.9)
# Conditions: 10 µM
row,SMILES,cytotoxicity call
1,C[C@@H]1CN([C@H](C)CO)C(=O)c2cc(NC(=O)NC3CCCCC3)ccc2O[C@@H](C)CCCCO[C@@H]1CN(C)Cc1ccc2c(c1)OCO2,active
2,COC(=O)[C@H](Cc1ccccc1)N1C[C@](C)(OC(C)C)O[C@@H](CCn2cc(COc3ccccc3/C=C(C)/C=C/C(=O)NO)nn2)[C@@H]1/C=C/C1CC1,inactive
3,COc1ccc(-c2cc(=O)c3c(O)cc(OC)c(OC)c3o2)c(OC)c1,inactive
4,Cc1noc(C)c1S(=O)(=O)N(C)C[C@H]1OCCCC[C@@H](C)Oc2ccc(N(C)C)cc2C(=O)N([C@H](C)CO)C[C@@H]1C,inactive
5,C[C@H]1CCCCO[C@@H](CN(C)CC2CCCCC2)[C@@H](C)CN([C@@H](C)CO)C(=O)c2cc(NC(=O)Nc3ccc4c(c3)OCO4)ccc2O1,active
6,CN1CCN(C(=O)C[C@H]2CC[C@H](NC(=O)Cc3ccccn3)[C@H](CO)O2)CC1,inactive
7,C[C@@H]1CCCCO[C@@H](CN(C)S(=O)(=O)c2ccc(Cl)cc2)[C@H](C)CN([C@H](C)CO)C(=O)c2cc(NC(=O)NC3CCCCC3)ccc2O1,active
8,Cc1ccc2nc(CN)[nH]c2c1,inactive
9,C[C@@H]1CCCCO[C@H](CN(C)Cc2ccc(Cl)c(Cl)c2)[C@@H](C)CN([C@H](C)CO)C(=O)c2cc(NC(=O)C3CCCCC3)ccc2O1,inactive
10,C[C@H]1CN([C@@H](C)CO)C(=O)c2cccc(NC(=O)Nc3ccc4c(c3)OCO4)c2O[C@@H]1CN(C)Cc1ccc(C(F)(F)F)cc1,inactive
11,Nc1nnc(N)c2ccccc12,inactive
12,Cc1ccc(S(=O)(=O)N(C)C[C@@H]2Oc3ncc(C#Cc4ccccc4)cc3C(=O)N([C@H](C)CO)C[C@@H]2C)cc1,inactive
13,C[C@H](CO)N1C[C@H](C)[C@@H](CN(C)Cc2ccc(C(F)(F)F)cc2)OCCCC[C@H](C)Oc2ccc(NC(=O)Nc3ccc(C(F)(F)F)cc3)cc2C1=O,inactive
14,C[C@H]1CN([C@@H](C)CO)C(=O)c2cc(C#CC3CCCCC3)cnc2O[C@H]1CN(C)C(=O)Cc1ccccn1,inactive
15,C[C@@H]1CN([C@@H](C)CO)C(=O)Cc2cc(NC(=O)c3ccncc3)ccc2O[C@@H]1CN(C)S(=O)(=O)c1cccs1,active
16,C[C@](N)(Cc1ccc(O)c(O)c1)C(=O)O,active
17,COc1ccc(NC(=O)Nc2ccc3c(c2)CC(=O)N([C@H](C)CO)C[C@H](C)[C@H](CN(C)Cc2ccc(C(F)(F)F)cc2)O3)cc1,active
18,Cc1cc2nc3c(=O)[nH]c(=O)nc-3n(CC(O)C(O)C(O)COP(=O)([O-])O)c2cc1C.[Na+] (centres undefined),active
19,Cc1ccc(S(=O)(=O)N(C)C[C@H]2Oc3cc(C#Cc4ccccc4)ccc3S(=O)(=O)N([C@H](C)CO)C[C@H]2C)cc1,inactive
20,CCCC#Cc1ccc2c(c1)O[C@@H](CN(C)S(=O)(=O)c1cccc(F)c1)[C@H](C)CN([C@H](C)CO)S2(=O)=O,inactive
21,C=CCOC(=O)[C@H]1[C@@H]2C(=O)O[C@@H](c3ccccc3)[C@@H](c3ccccc3)N2[C@@H](c2ccc(OCCOC(=O)[C@H]3C[C@H]4C(=O)N[C@@H](Cc5ccccc5)C(=O)N4[C@H]3c3ccc(O)cc3)cc2)[C@]12C(=O)Nc1ccc(I)cc12,inactive
22,C[C@@H]1CN([C@@H](C)CO)S(=O)(=O)c2ccc(C#CC(C)(C)O)cc2O[C@H]1CN(C)Cc1ccccc1,inactive
23,CC(=O)OC1CC23CC24CCC(OC2OCC(O)C(O)C2O)C(C)(C)C4CCC3C2(C)CC3OC4(CC(C)C3C12C)OC(O)C1(C)OC41 (centres undefined),inactive
24,CO[C@H]1CN(C)C(=O)c2ccc(NC(=O)C3CCOCC3)cc2OC[C@@H](C)N(Cc2cccnc2)C[C@H]1C,inactive
25,CC(C)NC(=O)Nc1ccc2c(c1)CC(=O)N([C@H](C)CO)C[C@@H](C)[C@H](CN(C)Cc1ccc(-c3ccccc3)cc1)O2,inactive

row,SMILES,cytotoxicity call
1,C[C@@H]1CN([C@@H](C)CO)C(=O)c2cc(NC(=O)Nc3ccccc3)ccc2O[C@@H]1CN(C)C(=O)Nc1cccc2ccccc12,inactive
2,CCCC(=O)Nc1ccc2c(c1)C(=O)N(C)C[C@@H](OC)[C@H](C)CN(Cc1cc(-c3ccccc3)on1)[C@H](C)CO2,inactive
3,C[C@H](CO)N1C[C@H](C)[C@@H](CN(C)S(=O)(=O)c2ccccc2F)Oc2ncc(Br)cc2C1=O,inactive
4,N[C@@H](Cn1ccnc1)c1ccccc1,inactive
5,COc1ccc(S(=O)(=O)N(C)C[C@@H]2Oc3ccc(NS(=O)(=O)c4cn(C)cn4)cc3CC(=O)N([C@@H](C)CO)C[C@@H]2C)cc1,inactive
6,FC(F)(F)c1ccccc1-c1ncc(-c2ccccc2)o1,inactive
7,C[C@@H]1CN([C@@H](C)CO)C(=O)c2cccc(NC(=O)NC3CCCCC3)c2O[C@@H]1CN(C)Cc1ccc(C(=O)Nc2ccccc2N)cc1,inactive
8,C[C@@H]1CN([C@@H](C)CO)C(=O)c2cccc(NC(=O)Nc3ccc(C(F)(F)F)cc3)c2O[C@H]1CN(C)Cc1ccc2c(c1)OCO2,inactive
9,NCc1c[nH]nc1-c1ccccc1,inactive
10,C[C@H]1CN([C@@H](C)CO)C(=O)c2cc(C3=CCCC3)cnc2O[C@@H]1CN(C)C(=O)Nc1ccc(C(F)(F)F)cc1,inactive
11,COc1ccc2c3c([nH]c2c1)[C@@H](CO)N(C[C@]13CN(CC2CCCCC2)C1)C(=O)Nc1cccc(c1)F,active
12,C[C@H]1CCCCO[C@@H](CN(C)Cc2ccccc2)[C@@H](C)CN([C@@H](C)CO)C(=O)c2cc(NS(=O)(=O)c3ccc(Cl)cc3)ccc2O1,active
13,C[C@@H]1CN([C@H](C)CO)C(=O)Cc2cc(NC(=O)Cc3ccccc3)ccc2O[C@H]1CN(C)Cc1ccc(Cl)c(Cl)c1,inactive
14,COCC(=O)Nc1ccc2c(c1)C(=O)N(C)C[C@@H](OC)[C@H](C)CN(C(=O)Cc1ccccn1)[C@H](C)CO2,inactive
15,C[C@@H]1CN([C@@H](C)CO)C(=O)c2cc(NC(=O)CCN3CCOCC3)ccc2O[C@@H]1CN(C)Cc1ccc2c(c1)OCO2,inactive
16,COc1ccc(NC(=O)Nc2ccc3c(c2)C(=O)N([C@@H](C)CO)C[C@@H](C)[C@H](CN(C)CC2CCCCC2)OCCCC[C@H](C)O3)cc1,inactive
17,C[C@@H]1CN([C@H](C)CO)C(=O)Cc2cc(NC(=O)Nc3cccc4ccccc34)ccc2O[C@@H]1CN(C)Cc1ccncc1,active
18,COc1ccc(S(=O)(=O)Nc2cccc3c2O[C@H](CN(C)Cc2ccc(Oc4ccccc4)cc2)[C@@H](C)CN([C@H](C)CO)C3=O)cc1,inactive
19,Cc1noc(C)c1NC(=O)Nc1ccc2c(c1)CC(=O)N([C@H](C)CO)C[C@@H](C)[C@H](CN(C)S(C)(=O)=O)O2,inactive
20,COc1ccc(S(=O)(=O)N(C)C[C@H]2Oc3cc(-c4ccccc4OC)ccc3S(=O)(=O)N([C@H](C)CO)C[C@@H]2C)cc1,inactive
21,C[C@@H]1CN([C@@H](C)CO)C(=O)c2cc(NC(=O)NC3CCCCC3)ccc2O[C@@H](C)CCCCO[C@@H]1CN(C)Cc1ccc2c(c1)OCO2,inactive
22,O=C(C[C@H]1CC[C@@H]2NC[C@H](O)COC[C@H]2O1)NCCN1CCCCC1,inactive
23,COc1ccc(S(=O)(=O)N(C)C[C@@H]2Oc3c(NS(=O)(=O)c4ccccc4)cccc3C(=O)N([C@H](C)CO)C[C@@H]2C)cc1,inactive
24,CCC[C@@]1(CCc2ccccc2)CC(=O)[C@@H]([C@H](CC)c2cccc(NS(=O)(=O)c3ccc(C(F)(F)F)cn3)c2)C(=O)O1,inactive
